Drawing on PubChem BioAssay (NCATS), this text covers activation and Potency for 32 compounds.

Each structure is given as a SMILES string. Results filed as inconclusive are left out. A number with no mark means an inactive call. Calls of active or inactive are those of the source. The call rests on the fitted dose curve; in most records, active means well fitted activation curve with a large enough effect; inconclusive means small, poorly fitted or top-dose-only effect; inactive means no such curve, though single readings can be large or run the other way.

For the assay, the target named is Cellular tumor antigen p53 (Homo sapiens) (UniProt P04637). The assay is described as follows: Primary qHTS for small molecule compounds that upregulate eGFP-tagged delta133p53alpha (in N-terminal) cells. (AID 2060322). Further: nearly all actives have a fitted effect of over 75% in size.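 On activation: series mostly up to about 56 µM; 0% = DMSO vehicle and 100% = reference activator.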 The following applies: NCI-H358 eGFP-delta133p53alpha fluorescence, 24 h; activation: active compounds read high. The gist of the method:
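NCI-H358 cells pre-induced 24 h with 10 ng/ml doxycycline to express N-terminal eGFP-delta133p53alpha, then dosed 24 h at 37C without doxycycline; fixed, Hoechst-stained, GFP intensity by laser scanning cytometry, normalized to DMSO (0%) and 57.5 uM 5-azacytidine (100%).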
Potency means the concentration at half of the fitted maximal effect.

Cellular tumor antigen p53 (Homo sapiens), sequence (P04637 whole entry, looked up): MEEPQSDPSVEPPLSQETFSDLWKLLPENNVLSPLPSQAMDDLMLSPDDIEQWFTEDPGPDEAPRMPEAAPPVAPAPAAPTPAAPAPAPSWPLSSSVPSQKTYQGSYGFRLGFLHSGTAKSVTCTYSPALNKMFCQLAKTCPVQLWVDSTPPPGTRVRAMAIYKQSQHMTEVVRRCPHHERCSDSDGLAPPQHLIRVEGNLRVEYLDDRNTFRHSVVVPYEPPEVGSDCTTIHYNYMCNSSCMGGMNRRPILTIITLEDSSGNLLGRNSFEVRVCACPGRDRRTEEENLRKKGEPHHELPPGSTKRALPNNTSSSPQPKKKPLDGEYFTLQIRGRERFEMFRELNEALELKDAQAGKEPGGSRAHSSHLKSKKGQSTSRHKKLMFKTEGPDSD

Take `CO/N=C(/C(=O)N[C@@H]1C(=O)N2C(C(=O)OCOC(=O)C(C)(C)C)=C(C)CS[C@H]12)c1csc(N)n1`: the activation is -20.9%.

For the compound `CCN(CC)CCOC(=O)C(Cc1cccc2ccccc12)CC1CCCO1` (configuration not stated), the activation was -0.837%.

On to `CC(=O)O[C@H]1C[C@@H]2CC[C@H]3[C@H]4C[C@H]([N+]5(C)CCCCC5)[C@@H](OC(C)=O)[C@@]4(C)CC[C@@H]3[C@@]2(C)C[C@H]1N1CCCCC1`, for which the activation was -4.56%.

Turning to `CCC(=C(CC)c1ccc(O)cc1)c1ccc(O)cc1`, the activation was -17%.

As for `O=C(N/N=C/c1ccccc1O)c1ccncc1`, the activation is -12.6%.

As to `Nc1nc(Cl)nc2c1ncn2[C@@H]1O[C@H](CO)[C@@H](O)[C@H]1F`, the activation was -22.8%.

Turning to `Cc1ccc(O)c(-n2nc3ccccc3n2)c1`, the activation was 7.53%.

As for `C[C@H]1[C@H](O)O[C@@H]2O[C@@]3(C)CC[C@@H]4[C@H](C)CC[C@@H]1[C@@]24OO3`, the Potency is 21.7 µM (active).

Regarding `O=C1CC(c2ccc(Cl)cc2)CC(=O)N1`, the activation was -11.9%.

With `Cc1c(C)n(CCN(C)C)c2ccc(C(=O)OCCN(C)C)cc12`, the activation is -11.9%.

Consider `Cc1cc2c(cc1S(N)(=O)=O)S(=O)(=O)CCC2`, for which the activation was -27.6%.

Turning to `CC(CC1c2ccccc2CCc2ccccc21)CN(C)C` (configuration not stated), the activation is -10%.

In the case of `COc1cc(C=CC(=O)CC(=O)C=Cc2ccc(O)c(OC)c2)ccc1O`, the Potency was 39.5 µM (active).

As to `CC(=O)[C@H]1CC[C@H]2[C@@H]3C[C@H](C)C4=CC(=O)CC[C@]4(C)[C@H]3[C@@H](O)C[C@]12C`, the activation is -15.9%.

`COc1ccc2c(c1)CC[C@H]1[C@@H]2CC[C@]2(C)[C@@H](NCCCCCCN3C(=O)C=CC3=O)CC[C@H]12`: the activation is 38.4%.

As for `O=C(CN1CCN(Cc2ccc3c(c2)OCO3)CC1)N1c2ccccc2Sc2ccccc21`, the activation is 1.69%.

With `O=C(NCN1CCOCC1)c1cnccn1`, the activation is -15.3%.

In the case of `CCC(CN)=C(c1ccccc1)c1ccccc1`, the activation was -4.18%.

As to `CCc1nn(CCCN2CCN(c3cccc(Cl)c3)CC2)c(=O)n1CCOc1ccccc1`, the activation was -3.35%.

With `CCOC(=O)Oc1ccc(CCNC(=O)[C@H](CCSC)NC(C)=O)cc1OC(=O)OCC`, the activation was 16.4%.

Regarding `CCCCN(CCCC)C(C(N)=O)c1ccc(OC)cc1` (configuration not stated), the activation was 20.9%.

For the compound `NC(=O)c1cccc2[nH]c(-c3ccc([C@@H]4CCCN4)cc3F)nc12`, the activation was -16.8%.

As for `CCOc1ccc(Cc2cc([C@@H]3O[C@H](CO)[C@@H](O)[C@H](O)[C@@H]3O)ccc2Cl)cc1`, the activation is -1.71%.

For `COCCc1ccccn1`, the activation is 15.1%.

Consider `CCN1CC(CCN2CCOCC2)C(c2ccccc2)(c2ccccc2)C1=O` (configuration not stated), for which the activation is 5.08%.

With `CCOc1ccc(NC(C)=O)cc1`, the activation was 7.53%.

With `CCCCCCCC/C=C\CCCCCCCCN`, the activation was -16.7%.

Regarding `C[N+]1(C)[C@@H]2CC(OC(=O)[C@H](CO)c3ccccc3)C[C@H]1[C@H]1O[C@@H]12` (some centres not stated), the activation was 14%.

On to `CC(C)(C)NCC(O)COc1cccc2c1CCC(=O)N2` (configuration not stated), for which the activation was 28.5%.

Take `CCC(=O)OCC(=O)[C@@]1(OC(=O)CC)[C@@H](C)C[C@@H]2[C@H]3CCC4=CC(=O)C=C[C@]4(C)[C@@]3(F)[C@@H](O)C[C@@]21C`: the activation is 3.16%.

With `NC(=O)NC1NC(=O)NC1=O` (configuration not stated), the activation is -17.5%.

`C/C(=C(\CCO)SS/C(CCO)=C(\C)N(C=O)Cc1cnc(C)nc1N)N(C=O)Cc1cnc(C)nc1N`: the activation was -9.6%.
